Results taken from the supplement of paper PMC4840960.
Where a name gives a salt, the structure may show the parent alone. ± gives the standard deviation of the averaged measurements.

Columns and labels:
[1] = system: E18 rat cortical neuron-glia co-culture; test: fiber score / MBP score (myelination specific beyond OL differentiation) (ratio); higher = more myelination-specific MBP alignment; conditions: treatment time: 8 days (DIV5-DIV13)
Procedure, shortened: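 Library compounds were applied at 1 or 5 µM in myelination medium, DIV5 to DIV13, to primary E18 rat cortical co-cultures grown at 20,000 cells/well in 96-well plates. After 4 % paraformaldehyde fixation and MBP/Olig2/DAPI immunostaining, four 10X fields per well in duplicate wells were scored. Each value is continuous MBP fiber length per Olig2+ nucleus divided by thresholded MBP area × intensity per Olig2+ nucleus.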

[2] = system: E18 rat cortical neuron-glia co-culture; test: myelination (MBP fiber length per Olig2+ nucleus), % of 1 µM DAPT response (DMSO = 0) (% of DAPT); higher = more myelination, active = 50 or more; conditions: treatment time: 8 days (DIV5-DIV13)
Procedure, shortened: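 Library compounds at 1 or 5 µM in myelination medium were applied from DIV5 to DIV13 to papain-dissociated E18 rat cortical co-cultures seeded at 20,000 cells/well on poly-d-lysine/laminin 96-well plates. Fixed cells (4 % paraformaldehyde) were immunostained for MBP and Olig2 with DAPI, and four 10X fields were analysed in each duplicate well. Continuous straight MBP fiber length per Olig2+ nucleus was set to 0 for 0.1 % DMSO and to 100 for a 1 µM positive control.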

Structure (SMILES) | fiber score / MBP score ([1]; 1 µM) | fiber score / MBP score ([1]; 5 µM) | myelination ([2]; 1 µM) | myelination ([2]; 5 µM)
CC(=O)O[C@]1(C(C)=O)CC[C@H]2[C@@H]3C[C@H](C)C4=CC(=O)CC[C@]4(C)[C@H]3CC[C@@]21C [Medroxyprogesterone acetate] | 1.1 | 0.549 | 0.776 (inactive) | -11.3 (inactive)
COc1ccc2cc(CCC(C)=O)ccc2c1 [Nabumetone] | 0.801 | 1.17 | -8.32 (inactive) | 6.9 (inactive)
CN(C)CCCN1c2ccccc2CCc2ccccc21 [Imipramine] | 0.817 | 0.517 | -3.36 (inactive) | -6.74 (inactive)
CC(=O)NC[C@H]1CN(c2ccc(N3CCOCC3)c(F)c2)C(=O)O1 [linezolid] | 0.899 | 0.929 | -7.33 (inactive) | 0.414 (inactive)
CC(C)NCC(O)c1cc(O)cc(O)c1 (centres undefined) [Metaproterenol] | 0.313 | 0.371 | -16.5 (inactive) | -14.3 (inactive)
CC(c1cc2ccccc2s1)N(O)C(N)=O (centres undefined) [Zileuton] | 0.599 | 0.628 | -6.73 (inactive) | -19.1 (inactive)
CC(C)C[C@H](NC(=O)[C@@H](O)[C@H](N)Cc1ccccc1)C(=O)O [Ubenimex] | 0.92 | 1.09 | -7.81 (inactive) | 1.09 (inactive)
CC[N+](C)(CC)CCOC(=O)C(O)(c1ccccc1)C1CCCCC1 (centres undefined) [Oxyphenonium] | 0.849 | 0.703 | -8.21 (inactive) | -6.58 (inactive)
NNC(=O)c1ccncc1 [Isoniazid] | 0.85 | 0.914 | -1.03 (inactive) | 0.697 (inactive)
O=[N+]([O-])c1cccc2cn[nH]c12 [7-Nitroindazole] | 0.691 | 0.753 | -9.77 (inactive) | -5.65 (inactive)
Nc1ccn([C@@H]2CS[C@H](CO)O2)c(=O)n1 [Lamivudine] | 0.832 ± 0.033 | 0.619 ± 0.073 | -7.54 (inactive) | -12.3 (inactive)
COc1ccc(C2CNC(=O)C2)cc1OC1CCCC1 (centres undefined) [Rolipram] | 0.626 | 0.618 | -51.4 (inactive) | -53.6 (inactive)
OCCN(CCO)c1nc(N2CCCCC2)c2nc(N(CCO)CCO)nc(N3CCCCC3)c2n1 [Dipyridamole] | 1.01 | 0.523 | 3.14 (inactive) | -17.3 (inactive)
NCC(=O)CCC(=O)O [Aminolevulinic Acid] | 1.11 | 1.44 | 0.461 (inactive) | 39.4 (inactive)
CC1(C)O[C@@H]2C[C@H]3[C@@H]4CCC5=CC(=O)C=C[C@]5(C)[C@@]4(F)[C@@H](O)C[C@]3(C)[C@]2(C(=O)CO)O1 [Triamcinolone Acetonide] | 1.37 | 1.32 | 5.47 (inactive) | 19.3 (inactive)
NC1CCN(c2nc3c(cc2F)c(=O)c(C(=O)O)cn3-c2ccc(F)cc2F)C1 (centres undefined) [Tosufloxacin] | 0.855 | 0.665 | -12.3 (inactive) | -14.4 (inactive)
NC1CCN(c2cccc(Cl)n2)CC1 | 1.09 | 0.551 | 4.32 (inactive) | -35 (inactive)
O=C1[C@H]2CCCC[C@H]2C(=O)N1CCCCN1CCN(c2nsc3ccccc23)CC1 [Perospirone] | 0.291 | 0.198 | -33.9 (inactive) | -34.5 (inactive)
Cc1cn([C@H]2C[C@H](N=[N+]=[N-])[C@@H](CO)O2)c(=O)[nH]c1=O [Zidovudine] | 0.929 | 0.666 | 11.9 (inactive) | -21.5 (inactive)
Clc1ccc2nsnc2c1NC1=NCCN1 [Tizanidine] | 0.796 | 0.443 | -26.5 (inactive) | -54.3 (inactive)
O=c1[nH]c(=O)n([C@H]2C[C@H](O)[C@@H](CO)O2)cc1F [Floxuridine] | 1.49 | 1.71 | 286 | 367 (active)
CC(C)(C)NCC(O)c1ccc(O)c(CO)c1 (centres undefined) [Albuterol] | 0.654 | 0.789 | -29.6 (inactive) | -17.3 (inactive)
CC1CNc2c(cccc2S(=O)(=O)N[C@@H](CCCNC(=N)N)C(=O)N2CC[C@@H](C)C[C@@H]2C(=O)O)C1 (some centres undefined) [Argatroban] | 0.647 | 0.566 | -43.9 (inactive) | -49.9 (inactive)
Cc1nc2n(c(=O)c1CCN1CCC(c3noc4cc(F)ccc34)CC1)CCCC2 [Risperidone] | 0.936 | 0.565 | -7.71 (inactive) | -15.1 (inactive)
CCCc1cc(=O)[nH]c(=S)[nH]1 [Propylthiouracil] | 0.95 | 0.854 | -9.29 (inactive) | -11.9 (inactive)
Nc1ncnc2c1ncn2[C@@H]1O[C@H](CO)[C@@H](O)[C@@H]1O [Vidarabine] | 0.8 | 1.2 | -13.9 (inactive) | 24.3 (inactive)

Structure (SMILES) | fiber score / MBP score ([1]; 1 µM) | fiber score / MBP score ([1]; 5 µM) | myelination ([2]; 1 µM) | myelination ([2]; 5 µM)
Clc1cccc(Cl)c1NC1=NCCN1 [Clonidine hydrochloride] | 0.735 | 0.879 | -10.4 (inactive) | -5.88 (inactive)
CC(=O)OCC(=O)NCCCOc1cccc(CN2CCCCC2)c1 [Roxatidine acetate] | 0.727 | 0.706 | -10.7 (inactive) | -14.2 (inactive)
CC(COc1ccccc1)NC(C)C(O)c1ccc(O)cc1 (centres undefined) [Isoxsuprine] | 0.798 | 0.841 | -4.41 (inactive) | -2.46 (inactive)
CC(C)c1ccc2oc3nc(N)c(C(=O)O)cc3c(=O)c2c1 [Amlexanox] | 0.826 | 1.05 | -13.2 (inactive) | 0.757 (inactive)
Nc1nc(F)nc2c1ncn2[C@@H]1O[C@H](CO)[C@@H](O)[C@@H]1O [Fludarabine] | 0.675 | 0.885 | -29.4 (inactive) | 34.3 (inactive)
CCCCCCCCCCC[C@@H](C[C@@H]1OC(=O)[C@H]1CCCCCC)OC(=O)[C@H](CC(C)C)NC=O [Orlistat] | 0.69 | 0.913 | -34.7 (inactive) | 38.7 (inactive)
CCN(CC)CC#CCOC(=O)C(O)(c1ccccc1)C1CCCCC1 (centres undefined) [Oxybutynin] | 0.964 | 0.547 | 9.59 (inactive) | -5.69 (inactive)
CCN(CC)C(=O)C1(c2ccccc2)CC1CN (centres undefined) [Milnacipran] | 0.697 | 0.817 | -8.81 (inactive) | -7.54 (inactive)
CC(=O)OCC(=O)[C@@]12OC3(CCCC3)O[C@@H]1C[C@H]1[C@@H]3CCC4=CC(=O)C=C[C@]4(C)[C@@]3(F)[C@@H](O)C[C@@]12C [Amcinonide] | 0.868 | 0.784 | -11.8 (inactive) | -42.6 (inactive)
COc1c2occc2cc2ccc(=O)oc12 [Methoxsalen] | 0.488 | 0.29 | -11.8 (inactive) | -16.1 (inactive)
CN(C)CCN(Cc1ccccc1)c1ccccn1 [Tripelennamine] | 0.67 | 0.588 | -35.6 (inactive) | -33.5 (inactive)
CCCCN1CCCC1CNC(=O)c1cc(C#N)c2ccccc2c1OC (centres undefined) [Nafadotride] | 0.516 | 0.414 | -15 (inactive) | -20.4 (inactive)
CC(=O)Oc1ccccc1C(=O)Nc1ncc([N+](=O)[O-])s1 [Nitazoxanide] | 1.18 | 1.61 | 4.89 (inactive) | 91.6 (active)
CCCN[C@H]1CCc2nc(N)sc2C1 [Pramipexole] | 0.851 ± 0.02 | 0.903 ± 0.21 | -6.49 (inactive) | -14.4 (inactive)
COc1ccc(-c2cc(=O)c3c(OC)c(OC)c(OC)c(OC)c3o2)cc1OC [Nobiletin] | 1.28 | 1.16 | -36.3 (inactive) | -46.5 (inactive)
CC(CCc1ccccc1)NCC(O)c1ccc(O)c(C(N)=O)c1 (centres undefined) [Labetalol] | 0.511 | 0.693 | -16.1 (inactive) | -9.26 (inactive)
CN(C)CCOC(c1ccc(Cl)cc1)c1ccccn1 (centres undefined) [Carbinoxamine] | 1.21 | 1.23 | 3.25 (inactive) | 8.5 (inactive)
CCCCC(=O)N(Cc1ccc(-c2ccccc2-c2nnn[nH]2)cc1)[C@H](C(=O)O)C(C)C [Valsartan] | 0.885 | 0.655 | -7.17 (inactive) | -17.4 (inactive)
C#C[C@]1(O)CC[C@H]2[C@@H]3CCc4cc(OC)ccc4[C@H]3CC[C@@]21C [Mestranol] | 0.724 | 0.298 | -6.5 (inactive) | -18 (inactive)
COc1ccc2c(c1)c(CC(=O)O)c(C)n2C(=O)c1ccc(Cl)cc1 [Indomethacin] | 0.699 | 0.877 | -12.4 (inactive) | -7.64 (inactive)
O=C(O[C@@H]1C[C@@H]2C[C@H]3C[C@H](C1)N2CC3=O)c1c[nH]c2ccccc12 [Dolasetron] | 0.649 | 0.701 | -3.78 (inactive) | -14.7 (inactive)
CCOC(=O)CCC(=O)O[C@H]1[C@H](O[C@@H]2[C@@H](C)[C@H](O[C@H]3C[C@@](C)(OC)[C@@H](O)[C@H](C)O3)[C@@H](C)C(=O)O[C@H](CC)[C@@](C)(O)[C@H](O)[C@@H](C)C(=O)[C@H](C)C[C@@]2(C)O)O[C@H](C)C[C@@H]1N(C)C [Erythromycin Ethylsuccinate] | 0.639 | 0.642 | -18 (inactive) | -16.3 (inactive)
CC(C)(C)C(O)/C=C/c1ccc2c(c1)OCO2 (centres undefined) [Stiripentol] | 0.738 | 0.84 | -11.3 (inactive) | -6.09 (inactive)
CC(=O)OCC(=O)[C@@]1(O)CC[C@H]2[C@@H]3CCC4=CC(=O)CC[C@]4(C)[C@H]3C(=O)C[C@@]21C [Cortisone acetate] | 0.82 | 0.732 | -45.2 (inactive) | -20.1 (inactive)
CO/N=C(\C(=O)N[C@@H]1C(=O)N2C(C(=O)O)=C(COC(C)=O)CS[C@H]12)c1csc(N)n1 [Cefotaxime] | 0.651 | 0.671 | -9.49 (inactive) | -10.3 (inactive)
